# Bioassay records deposited in PubChem by several laboratories.
# Rce1 inh: blocks yeast Ras-converting enzyme | 0.27% of 290,000 active | yeast membranes, quenched prenylated peptide cleavage fluorescence | calls only | Q03530 | AID 2563;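 active means fall in fluorescence gain of 50% or more versus controls, with final raw signal at or below 3038400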;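 further: plate controls were neutral control wells for no effect and wells lacking membranes for full effect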
# NPR1 activator: GC-A (human) enzyme activation; P16066; HEK293 GC-A cells, cGMP TR-FRET, EC30 ANP; 0% at EC30 ANP, 100% saturating ANP; activation, % at 10 µM; 0.14% of 370,000 active; AID 1671463; in the data active means activation above about 40%
# NPR2 activator: GC-B (human) receptor activation; P20594; HEK293-GC-B cells, CNP EC30, cGMP TR-FRET; 0% at EC30 CNP, 100% saturating CNP; activation, % at 10 µM; 0.11% of 370,000 active; AID 1920062;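 active means activation at 10 µM reaching about 35% in either raw or pattern-adjusted values, limit read from the data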
# PLCb3 inh: inhibitors of human phospholipase C beta3; inhibition, % at 12.2 µM; Purified PLC-beta3, fluorogenic substrate, fluorescence; 0.18% of 370,000 active; Q01970; AID 720704;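 further: 0% = median of compound wells on plate and 100% = full blocker control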
# Target sequence (Q01970 whole entry, looked up): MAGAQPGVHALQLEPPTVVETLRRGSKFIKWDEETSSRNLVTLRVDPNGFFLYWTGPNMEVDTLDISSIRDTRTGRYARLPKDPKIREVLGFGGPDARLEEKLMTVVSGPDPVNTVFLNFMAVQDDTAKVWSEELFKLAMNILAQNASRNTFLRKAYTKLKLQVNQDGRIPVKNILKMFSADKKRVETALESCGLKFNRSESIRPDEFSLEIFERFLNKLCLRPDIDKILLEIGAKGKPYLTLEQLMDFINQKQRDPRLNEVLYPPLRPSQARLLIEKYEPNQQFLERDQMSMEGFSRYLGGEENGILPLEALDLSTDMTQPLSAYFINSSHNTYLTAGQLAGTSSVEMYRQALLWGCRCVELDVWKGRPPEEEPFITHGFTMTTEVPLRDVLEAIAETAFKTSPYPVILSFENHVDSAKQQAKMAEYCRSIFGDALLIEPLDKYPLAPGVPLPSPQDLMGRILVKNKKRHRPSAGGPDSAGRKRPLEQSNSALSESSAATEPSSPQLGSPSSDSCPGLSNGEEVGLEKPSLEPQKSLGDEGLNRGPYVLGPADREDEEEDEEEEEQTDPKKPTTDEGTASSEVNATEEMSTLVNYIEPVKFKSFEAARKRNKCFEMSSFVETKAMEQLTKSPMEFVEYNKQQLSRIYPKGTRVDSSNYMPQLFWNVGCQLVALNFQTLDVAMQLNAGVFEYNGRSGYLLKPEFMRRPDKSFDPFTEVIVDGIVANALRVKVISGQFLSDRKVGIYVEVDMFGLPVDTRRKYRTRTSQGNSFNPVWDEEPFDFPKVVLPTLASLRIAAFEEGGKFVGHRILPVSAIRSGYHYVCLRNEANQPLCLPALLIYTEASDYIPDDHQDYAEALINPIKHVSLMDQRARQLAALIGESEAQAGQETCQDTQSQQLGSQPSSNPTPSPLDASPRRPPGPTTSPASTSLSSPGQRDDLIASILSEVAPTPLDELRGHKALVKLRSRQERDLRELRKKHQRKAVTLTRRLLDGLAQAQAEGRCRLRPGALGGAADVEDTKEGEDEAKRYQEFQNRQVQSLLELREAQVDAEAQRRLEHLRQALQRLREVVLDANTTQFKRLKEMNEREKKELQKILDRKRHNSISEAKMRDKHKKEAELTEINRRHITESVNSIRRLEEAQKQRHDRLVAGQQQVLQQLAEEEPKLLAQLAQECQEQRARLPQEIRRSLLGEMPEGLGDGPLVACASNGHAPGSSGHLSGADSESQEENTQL
# PLCg1 inh: blocks human PLC-gamma1 enzyme activity | purified PLC-gamma1, fluorogenic substrate, fluorescence | inhibition, % at 12.2 µM | 0.84% of 370,000 active | AID 720700; in the data active means inhibition above about 9.5%
# PfM18AAP inh: blocks P. falciparum M18 aspartyl aminopeptidase; 1.2% of 290,000 active; inhibition, % at 7.35 µM; recombinant PfM18AAP, H-Glu-NHMec fluorogenic cleavage;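 active means inhibition above the campaign mean inhibition over all tested compounds plus 3 SD, cut at about 28% in these data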;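 further: 0% = plate median of test compound wells and 100% = 2 mM ZnCl2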
# PLCg1 ctr: counter-screen for PLC-beta3 inhibitors: inhibitors of human PLC-gamma1; shares compounds with PLCg1 inh; 3.1% of 3,300 active; purified PLC-gamma1, fluorogenic substrate, fluorescence; inhibition, % at 12.3 µM; AID 743258; in the data active means inhibition above about 9.5%
# PLCb3 confirm: confirmation of human PLC-beta3 inhibitors | shares compounds with PLCg1 inh | purified PLC-beta3, fluorogenic substrate fluorescence | inhibition, % at 12.3 µM | 1% of 3,300 active
# Starred values were filed as active, the others as inactive; i = inactive; / = no result given. Compounds with a hit are over-represented: about 2.2% of the library has one in this group of screens. Unless noted, no stated cut-off is given here; in the data, active means inhibition above about 11%; inactive means the rest.
SMILES,Rce1 inh,NPR1 activator,NPR2 activator,PLCb3 inh,PLCg1 inh,PfM18AAP inh,PLCg1 ctr,PLCb3 confirm
CN(C)c1ccc(NC(=S)NC(=O)/C=C/c2ccc(Cl)cc2)cc1,i,3.1,-7.2,-3.5,-0.5,10.9,/,/
COC(=O)[C@]12C[C@H](CC(=O)NCCCCc3ccccc3)C(=O)N(Cc3cccc4ccccc34)C1=C[C@H](C(C)C)O[C@@H]2C1CC1,/,-3.2,0.3,2.1,12.7*,/,-0.8,-5.9
Cc1noc(C)c1COc1ccccc1C(=O)NNC(=O)c1ccccc1,i,0.7,-2.6,8.8,11.4*,/,-0.7,0.9
Clc1ccccc1-c1ncnc2ccc(Br)cc12,i,-11.1,2.0,-3.7,3.7,0.0,/,/
CC(C)CN(C(=O)COC(=O)Cc1n[nH]c(=O)c2ccccc12)C1CCS(=O)(=O)C1 (stereo not drawn),i,4.0,0.8,1.6,11.6*,-0.1,-7.2,-1.5
COc1ccc(CCNC(=O)c2cccc(Br)c2)cc1OC,i,5.0,4.0,1.7,10.8*,-2.6,-3.5,-0.2
O=C(Nc1ccccc1)c1cccc(NC(=O)c2ccco2)c1,i,-0.6,2.0,2.8,0.1,/,/,/
CN(C(=O)CSc1ncnc2sccc12)C1CCS(=O)(=O)C1 (stereo not drawn),/,3.7,-1.7,-10.2,-5.6,/,/,/
Cc1occc1-c1nnc(SCC(=O)Nc2ccccc2)n1C,i,3.6,-2.8,15.2*,4.9,3.5,-5.1,-0.6
C=C1CCC2C(C)(C)CCC[C@]2(C)[C@H]1CC1=C(O)C(=O)C(CO)=CC1=O (stereo partly drawn),/,4.0,5.4,-2.9,-3.5,/,/,/
O=C(O)C[C@H]1c2cc(F)ccc2S(=O)(=O)N1C1CCCC1,i,-2.7,0.9,1.1,10.1*,/,6.1,5.2
Cc1ccc(/C=C(\C#N)C(=O)NCC2CCCO2)o1 (stereo not drawn),i,2.6,-1.3,-2.9,0.5,6.1,/,/
CN(C)c1ccc(CNC(=O)C2(C)Cc3c(-c4ccccc4)ccnc3O2)cc1 (stereo not drawn),/,-2.8,-7.9,0.7,-0.7,/,/,/
C=CCN1[C@H](C#N)[C@@H](c2ccc(C#Cc3ccccc3OC)cc2)[C@H]1CO,/,13.1,9.6,-77.8,-61.5,/,/,/
N#CCC[C@@H]1CC[C@]2(CCCN(Cc3ccc(Cl)cc3)C2)O1,/,0.8,-4.2,-1.0,-2.2,/,/,/
N#C/C(=C\c1ccco1)C(=O)NCC1CCCO1 (stereo not drawn),i,1.8,-4.8,12.8*,11.2*,2.1,1.7,5.2
Cc1sc2ccccc2c1CNC[C@H]1O[C@@H](n2cnc(C(N)=O)n2)[C@H](O)[C@@H]1O,/,4.1,4.7,2.7,9.8*,/,-4.1,-3.1
CCn1c(C)nnc1SCC(=O)Nc1ccc2c(c1)OCCO2,i,-0.1,7.3,-0.3,9.9*,1.3,-8.9,0.7
O=C(CNC(=O)C1CCCCC1)Nc1cc(Cl)ccc1Cl,i,-0.6,-2.7,7.9,11.4*,2.2,-1.9,2.8
CCCn1c(SCC(=O)N2CCCc3ccccc32)nnc1-c1ccccn1,i,-9.7,-10.8,3.9,11.8*,9.7,0.0,-2.4
O[C@H](COc1ccc(F)cc1)CN1CCC(C(O)(c2ccccc2)c2ccccc2)CC1,/,-3.1,-4.2,1.1,3.6,/,/,/
O=C(CSCc1ccccc1)Nc1cccc(F)c1,i,0.1,-2.0,9.0,11.2*,-2.6,3.8,7.6
CC(C)C[C@@H]1COc2cccc(N3CCCC3)c2S(=O)(=O)N1C,/,0.0,-4.4,-1.4,1.1,/,/,/
CCN(CC)S(=O)(=O)c1ccc(NCC2COc3ccccc3O2)c([N+](=O)[O-])c1 (stereo not drawn),i,4.7,-0.6,-1.7,12.2*,-2.5,-0.3,3.7
O=C(c1coc(=O)c(Br)c1)N1CCC(C(O)(c2ccccc2)c2ccccc2)CC1,i,-11.4,-7.5,-229.1,-157.7,-2.1,/,/
SMILES,Rce1 inh,NPR1 activator,NPR2 activator,PLCb3 inh,PLCg1 inh,PfM18AAP inh,PLCg1 ctr,PLCb3 confirm
CC(=O)N(C)c1ccc(N=Nc2ccc3ncccc3c2)cc1,/,0.2,-3.7,9.6,11.9*,/,6.5,6.2
CC(COc1cc(F)cc(C#N)c1)CN1CCC(C(O)(c2ccccc2)c2ccccc2)CC1 (stereo not drawn),/,-20.4,-15.3,0.6,0.6,/,/,/
Cc1onc(-c2c(Cl)cccc2Cl)c1C(=O)ONC(=O)c1cc(C(F)(F)F)cc(C(F)(F)F)c1,/,-1.8,-0.3,5.4,10.1*,4.6,3.8,3.8
O=C(CCSCc1ccccc1F)N1CCN(c2ccccn2)CC1,i,4.2,0.6,2.1,10.0*,-0.8,-6.5,-4.3
CC(=O)CC[C@@H]1CC[C@]2(CCCN(C(=O)C3CCCCC3)C2)O1,/,2.1,5.8,-0.2,-0.2,/,/,/
CCOc1nc(CC(C)C)c2c(c1C#N)CC(C)(C)OC2,i,-0.8,-8.7,-3.7,-0.7,2.2,/,/
CC(=O)NC(c1ccc(Cl)cc1)c1ccc2cccnc2c1O (stereo not drawn),/,-1.6,-1.4,-35.8,-15.9,/,/,/
Cc1nn(-c2ccccc2)c(N2CCCC2)c1/C=N/NC(=O)C1CC1,i,7.2,9.6,-5.5,12.0*,-5.0,1.6,-2.2
Nc1nc2c(ncn2[C@@H]2O[C@H](C(=O)NCCCc3ccccc3)[C@@H](O)[C@H]2O)c(=O)[nH]1,/,12.7,13.6,3.3,2.4,/,/,/
CCOc1ccc(S(=O)(=O)N2CCC(C(=O)NCc3cccnc3)CC2)cc1,i,0.4,0.3,-2.8,12.4*,-10.4,-2.2,0.8
O=C(c1cccnc1)N1CCCC(Nc2ccc(F)cc2)C1 (stereo not drawn),i,0.2,2.6,-3.9,14.5*,-5.2,-0.8,-1.4
Cc1ccc(C(=O)NC2CCCCN(C(C)C)C2=O)cc1 (stereo not drawn),/,3.5,8.8,1.7,-2.2,/,/,/
O=C(CCc1ccccc1)N[C@H]1[C@H](OC(=O)c2cccnc2)CCC[C@@]12C(=O)N(Cc1ccccc1)c1ccccc12,/,-6.2,6.3,-13.2,1.0,/,/,/
Clc1cccc2sc(N3CCN(c4ccccc4)CC3)nc12,i,-0.2,-6.7,2.8,10.7*,-4.7,-2.2,1.3
O=C(CSc1nnnn1C1CCCCC1)N1CCN(C(=O)c2ccco2)CC1,i,-1.2,10.2,-4.0,11.6*,3.8,-5.5,0.3
Cc1ccc(NC(=O)COC(=O)CC2CC3CCC2C3)cc1S(=O)(=O)N1CCOCC1 (stereo not drawn),/,4.5,-1.8,-2.0,11.5*,/,-5.8,-3.8
COc1ccc(NC(=O)CC2C(=O)N(C)C(=S)N2Cc2ccncc2)cc1 (stereo not drawn),i,-1.0,-1.3,-0.2,10.2*,-4.8,-6.1,-5.7
CCOC(=O)c1c(C)oc2cc3c(C(=O)OCC)c(C)oc3cc12,/,/,/,/,/,-1.6,/,/
